Assay results reported in PubChem BioAssay (EPA / NIEHS).
Activity calls are given as the source filed them. Rule for the calls: active = hit-call score of the fitted dose curve at least 0.9, where 1 is the maximum; inactive = score below 0.9.

Tests used:
[1] = ATG_CRE_CIS: Attagene CIS-FACTORIAL HepG2 Assay for human cAMP Responsive Element (CRE) binding protein 3 (AID 2282926); conditions: HepG2 CRE cis-reporter, Attagene multiplexed mRNA; actives raise or lower the signal
Outline: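 We dosed HepG2 cells bearing multiple cis-promoter reporter units for 24 h and measured reporter mRNA by RT-PCR with capillary electrophoresis detection. Bidirectional concentration-response fitting used DMSO as negative control.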

[2] = target: CCAAT/enhancer-binding protein beta (Homo sapiens) (UniProt P17676); test: ATG_C_EBP_CIS: Attagene CIS-FACTORIAL HepG2 Assay for human CCAAT/Enhancer Binding Protein (C/EBP) beta (AID 2282927); conditions: HepG2 Attagene cis-factorial transcription factor reporter; actives raise or lower the signal
Outline: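 Endogenous C/EBPb-driven reporter transcripts measured in transfected human HepG2 cells at 24 h via RT-PCR and capillary electrophoresis of labelled fragments. Activity fitted in both directions relative to DMSO baseline.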

[3] = ATG_CMV_CIS: Attagene CIS-FACTORIAL HepG2 Assay for human CMV (Internal Marker) (AID 2282928); conditions: HepG2 CMV promoter reporter, transcription factor profiling; actives raise or lower the signal;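 note: endpoint acts as a background internal control marker rather than a target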
Outline: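 After transient transfection of HepG2 with reporter transcription units driven by cis-regulatory promoters, cells receive test chemical for 24 h. Labeled reporter amplicons, digested with HpaI, are sized and quantified by capillary electrophoresis against DMSO.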

[4] = ATG_DR4_LXR_CIS: Attagene CIS-FACTORIAL HepG2 Assay for human Liver X Receptor (LXR), DR4 submotif (AID 2282929); conditions: HepG2 Attagene DR4 cis-reporter, mRNA transcription; actives raise or lower the signal
Outline: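 HepG2 cells transiently transfected with cis-promoter-driven multiplexed reporter units (DR4 element) were dosed for 24 h. Reporter mRNA was quantified by RT-PCR, fluorescent primer extension, HpaI digestion and capillary electrophoresis; bidirectional fitting versus DMSO baseline.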

[5] = target: Aryl hydrocarbon receptor (Homo sapiens) (UniProt P35869); test: ATG_Ahr_CIS: Attagene CIS-FACTORIAL HepG2 Assay for human Aryl Hydrocarbon Receptor (Ahr) (AID 2282930); conditions: HepG2 AhR cis-factorial reporter transcription; actives raise or lower the signal
Outline: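 Reporter mRNA levels, quantified by RT-PCR and fluorescent capillary electrophoresis, reflect endogenous AhR transcriptional activity in HepG2 cells carrying transfected cis-promoter reporter constructs. Readout at 24 h post-dose; gain or loss fitted against DMSO baseline.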

[6] = ATG_AP_1_CIS: Attagene CIS-FACTORIAL HepG2 Assay for human Activator Protein 1 (AP-1) (AID 2282931); conditions: HepG2 Attagene cis-factorial AP-1 reporter mRNA; actives raise or lower the signal
Outline: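 HepG2 cells transiently transfected with cis-element-driven multiplex reporter units; 24 h compound exposure. Reporter mRNA quantified by RT-PCR, FAM-labelled fragments resolved by capillary electrophoresis; bidirectional fit versus DMSO baseline.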

[7] = ATG_AP_2_CIS: Attagene CIS-FACTORIAL HepG2 Assay for human Activator Protein 2 (AP-2) (AID 2282932); conditions: HepG2 AP-2 cis-reporter, Attagene transcription factor profiling; actives raise or lower the signal
Outline: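 HepG2, transient MRTU transfection, cis-regulated reporters; 24 h compound exposure; RNA isolated, RT-PCR, 6-FAM labelling, HpaI digest, CE fluorescence. DMSO = negative control/baseline, bidirectional fit.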

[8] = ATG_BRE_CIS: Attagene CIS-FACTORIAL HepG2 Assay for human Bone Morphogenetic Protein (BMP) Response Element (BRE) (AID 2282933); conditions: HepG2 BMP response element reporter, Attagene transcription factor profiling; actives raise or lower the signal
Outline: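 Endogenous transcription factor activity read in transiently transfected HepG2 cells after 24 h chemical exposure. Bidirectional curve fitting against DMSO; readout is reporter transcript level by RT-PCR with capillary electrophoresis of labelled products.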

[9] = target: Retinoic acid receptor alpha (Homo sapiens) (UniProt P10276); test: ATG_DR5_RAR_CIS: Attagene CIS-FACTORIAL HepG2 Assay for human Retinoic Acid Receptor Alpha (RARE), DR5 submotif (AID 2282934); conditions: HepG2 Attagene cis-factorial RARE DR5 reporter, mRNA; actives raise or lower the signal;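 for AC50: reporter responds to endogenous RAR alpha beta and gamma in HepG2 not RARA alone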
Outline: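 Reporter transcripts from a DR5-regulated unit, measured via RT-PCR plus capillary electrophoresis, reflect endogenous RAR activity in transiently transfected human HepG2 liver cells. Exposure lasted 24 h; gain or loss of signal scored against DMSO.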

[10] = target: Transcription factor E2F1 (Homo sapiens) (UniProt Q01094); test: ATG_E2F_CIS: Attagene CIS-FACTORIAL HepG2 Assay for human E2F Transcription Factor 1 (AID 2282935); conditions: HepG2 Attagene cis-reporter, E2F reporter RNA transcripts; actives raise or lower the signal
Outline: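 Cis-element reporter mRNA induction in transiently transfected HepG2, 24 h exposure. Activity fitted in both directions relative to DMSO negative control.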

Measured: AC50

Chain of Transcription factor E2F1 (Homo sapiens) (Q01094 whole entry, looked up): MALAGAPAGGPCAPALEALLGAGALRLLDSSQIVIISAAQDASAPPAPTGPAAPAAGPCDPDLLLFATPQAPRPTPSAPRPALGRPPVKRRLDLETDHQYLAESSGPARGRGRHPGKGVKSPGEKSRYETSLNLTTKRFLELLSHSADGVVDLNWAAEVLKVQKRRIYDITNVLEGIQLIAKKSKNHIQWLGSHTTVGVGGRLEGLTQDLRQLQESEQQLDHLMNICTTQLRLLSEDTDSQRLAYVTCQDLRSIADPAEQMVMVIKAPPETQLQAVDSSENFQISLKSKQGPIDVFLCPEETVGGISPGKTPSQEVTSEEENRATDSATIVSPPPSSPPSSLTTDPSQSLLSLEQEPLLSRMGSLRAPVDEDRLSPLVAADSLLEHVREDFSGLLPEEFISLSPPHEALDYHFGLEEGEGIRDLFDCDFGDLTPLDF
Chain of CCAAT/enhancer-binding protein beta (Homo sapiens) (P17676 whole entry, looked up, the tested form may be a part): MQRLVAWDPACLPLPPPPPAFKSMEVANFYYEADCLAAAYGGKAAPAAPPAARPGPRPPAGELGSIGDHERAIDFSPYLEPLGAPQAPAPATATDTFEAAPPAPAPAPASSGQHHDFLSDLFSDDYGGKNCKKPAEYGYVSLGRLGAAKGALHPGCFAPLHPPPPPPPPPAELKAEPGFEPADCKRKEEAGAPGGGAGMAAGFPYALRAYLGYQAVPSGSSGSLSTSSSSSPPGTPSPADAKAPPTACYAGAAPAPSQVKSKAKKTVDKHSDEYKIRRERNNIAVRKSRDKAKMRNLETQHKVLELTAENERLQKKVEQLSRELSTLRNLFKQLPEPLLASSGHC
Chain of Retinoic acid receptor alpha (Homo sapiens) (P10276 whole entry, looked up): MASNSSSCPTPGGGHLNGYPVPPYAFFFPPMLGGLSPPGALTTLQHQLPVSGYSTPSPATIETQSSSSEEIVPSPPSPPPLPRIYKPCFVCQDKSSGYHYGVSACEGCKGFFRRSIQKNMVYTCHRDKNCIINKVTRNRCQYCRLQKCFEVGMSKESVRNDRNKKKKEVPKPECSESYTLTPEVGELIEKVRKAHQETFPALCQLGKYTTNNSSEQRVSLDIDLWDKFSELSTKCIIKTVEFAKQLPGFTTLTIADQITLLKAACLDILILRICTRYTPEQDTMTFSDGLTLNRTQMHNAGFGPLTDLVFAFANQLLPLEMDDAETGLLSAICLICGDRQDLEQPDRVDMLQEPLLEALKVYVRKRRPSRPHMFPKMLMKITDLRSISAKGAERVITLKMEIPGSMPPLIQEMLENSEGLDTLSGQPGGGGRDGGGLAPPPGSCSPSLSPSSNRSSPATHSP
Chain of Aryl hydrocarbon receptor (Homo sapiens) (P35869 whole entry, looked up): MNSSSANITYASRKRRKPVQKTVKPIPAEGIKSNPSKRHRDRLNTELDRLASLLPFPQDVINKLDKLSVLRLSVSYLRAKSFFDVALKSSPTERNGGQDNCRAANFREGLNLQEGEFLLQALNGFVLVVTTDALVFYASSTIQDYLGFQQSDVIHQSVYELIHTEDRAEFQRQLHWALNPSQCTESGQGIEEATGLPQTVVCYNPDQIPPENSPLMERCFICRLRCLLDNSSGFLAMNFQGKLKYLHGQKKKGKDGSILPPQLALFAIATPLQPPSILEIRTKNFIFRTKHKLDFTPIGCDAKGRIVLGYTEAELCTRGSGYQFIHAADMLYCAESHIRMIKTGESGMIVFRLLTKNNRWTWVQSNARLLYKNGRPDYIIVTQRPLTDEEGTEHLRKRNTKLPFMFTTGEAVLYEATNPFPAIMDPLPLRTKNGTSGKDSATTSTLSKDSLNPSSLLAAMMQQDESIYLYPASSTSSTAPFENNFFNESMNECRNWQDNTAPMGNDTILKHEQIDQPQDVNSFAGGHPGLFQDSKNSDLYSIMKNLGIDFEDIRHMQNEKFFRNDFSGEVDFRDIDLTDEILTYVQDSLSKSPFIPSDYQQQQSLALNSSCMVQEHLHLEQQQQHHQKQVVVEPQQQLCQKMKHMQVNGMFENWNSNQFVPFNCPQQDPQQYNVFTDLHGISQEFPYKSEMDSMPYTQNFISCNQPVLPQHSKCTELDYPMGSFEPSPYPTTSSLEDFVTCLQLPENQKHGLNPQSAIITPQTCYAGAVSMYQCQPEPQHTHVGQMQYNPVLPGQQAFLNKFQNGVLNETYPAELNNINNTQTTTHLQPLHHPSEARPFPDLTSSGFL

NC(=O)c1ccccc1O
inactive: all assays above

CC(=O)c1ccc[nH]1
inactive: all assays above

CCCCCCCCCCCCCCCC(=O)OCC
inactive: all assays above

N#CCc1ccc(Cl)cc1Cl
active: [5] 18.6 µM
inactive: all other assays above

CC1=NC(C)OC1C (stereo not drawn)
active: [3] 153 µM | [6] 100 µM
inactive: all other assays above

O=C(/C=C/C=C/c1ccc2c(c1)OCO2)N1CCCCC1
active: [4] 72.6 µM | [8] 176 µM
inactive: all other assays above

CCCCC(CC)COC(=O)c1ccccc1 (stereo not drawn)
inactive: all assays above

CCC(CC)C(=O)O
inactive: all assays above

C=C(C)C(=O)OCCO
inactive: all assays above

CO[Si](OC)(OC)c1ccccc1
inactive: all assays above

CCCCCc1ccc(Cl)cc1
active: [3] 66.4 µM | [9] 84.1 µM | [10] 61.5 µM
inactive: all other assays above

CC=CCO
inactive: all assays above

CC(=O)OC(C)C
inactive: all assays above

COC(=O)c1c(C)cc(O)c(C)c1O
inactive: all assays above

C[Si](C)(CCCN)O[Si](C)(C)CCCN
inactive: all assays above

CCCCCCCCCCCCCOP(=O)(O)O
inactive: all assays above

CCCCCCCCCCCCCCCC[N+](C)(C)CC
active: [3] 8.84 µM | [4] 9.13 µM | [6] 16.3 µM | [7] 12.6 µM | [10] 5.48 µM
inactive: all other assays above

O=C(O)CCCC[C@@H]1SC[C@@H]2NC(=O)N[C@@H]21
inactive: all assays above

CCOC(=O)N1CCC(=C2c3ccc(Cl)cc3CCc3cccnc32)CC1
active: [3] 7.56 µM | [4] 9.1 µM
not listed: [9]
inactive: all other assays above

Cc1cccc(OCCOc2cccc(C)c2)c1
inactive: all assays above

C1CN(SSN2CCOCC2)CCO1
inactive: all assays above

CCC(Cc1ccccc1)(C(=O)c1ccc(N2CCOCC2)cc1)N(C)C (stereo not drawn)
active: [6] 72.1 µM | [9] 73.1 µM
inactive: all other assays above

COCc1c(C(C)C)nc(C(C)C)c(/C=C/[C@@H](O)C[C@@H](O)CC(=O)O)c1-c1ccc(F)cc1
inactive: all assays above

C=CCOCC(O)CCl (stereo not drawn)
not listed: [9]
inactive: all other assays above
